# In PubChem BioAssay (NCATS):
# Inconclusive results are not listed. Calls of active or inactive are those of the source. The call rests on the fitted dose curve.
# Target: Peroxisome proliferator-activated receptor delta (Homo sapiens) (UniProt Q03181)
# Test: qHTS assay for small molecule agonists of peroxisome proliferator-activated receptor delta signaling (AID 588534)
# Settings: HEK293T PPARdelta-UAS-bla, beta-lactamase ratio, 18 h; series mostly up to 76.7 µM
# Procedure, shortened: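 Titration series tested in agonist mode on beta-lactamase reporter cells; 18 hrs at 37 C after a 5 hr pre-incubation. Readout: CCF4 fluorescence, 2 hrs RT. Hill equation gives EC50 and maximal response.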
# Peroxisome proliferator-activated receptor delta (Homo sapiens), sequence (Q03181 whole entry, looked up): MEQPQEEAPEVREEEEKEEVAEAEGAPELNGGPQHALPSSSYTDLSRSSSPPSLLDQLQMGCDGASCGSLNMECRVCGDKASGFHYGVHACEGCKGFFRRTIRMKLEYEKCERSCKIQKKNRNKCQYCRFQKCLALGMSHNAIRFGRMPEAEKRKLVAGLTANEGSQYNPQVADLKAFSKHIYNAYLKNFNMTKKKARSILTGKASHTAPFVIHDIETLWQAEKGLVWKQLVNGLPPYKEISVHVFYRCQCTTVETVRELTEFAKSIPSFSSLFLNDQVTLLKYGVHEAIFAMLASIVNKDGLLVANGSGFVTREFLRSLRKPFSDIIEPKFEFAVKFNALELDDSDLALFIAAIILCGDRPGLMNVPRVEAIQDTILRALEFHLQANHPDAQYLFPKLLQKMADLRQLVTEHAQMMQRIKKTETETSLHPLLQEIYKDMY
row,SMILES,outcome
1,Nc1nc(CC(=O)O)cs1,inactive
2,Cc1ccc2ccccc2c1[N+](=O)[O-],inactive
3,O=S(c1ccc(Cl)cc1)c1cc(Cl)c(Cl)cc1Cl (centres undefined),inactive
4,CNc1ccccc1,inactive
5,CCCCCCCCN,inactive
6,Cc1c(N)cccc1Cl,inactive
7,CCCCCCCCC/C=C/CC1CC(=O)OC1=O (centres undefined),inactive
8,Cc1cccc2sc(N)nc12,inactive
9,CC(C)=CCC/C(C)=C/C=O,inactive
10,ICCc1ccccc1,inactive
11,C=C(C)C(=O)OCCN(C)C,inactive
12,Cc1cccc(C(=O)O)c1[N+](=O)[O-],inactive
13,CC12CCC(CC1=O)C2(C)C (centres undefined),inactive
14,Oc1ccc2cc(SSc3ccc4cc(O)ccc4c3)ccc2c1,inactive
15,O=c1oc(=O)c2cc3c(=O)oc(=O)c3cc12,inactive
16,NC(N)=O,inactive
17,COC(=O)c1cccc(C(=O)OC)c1,inactive
18,COC(=O)CSc1cc(N=c2sc(=O)n3n2CCCC3)c(F)cc1Cl,inactive
19,Cc1ccc(S(=O)(=O)N=C=O)cc1,inactive
20,O=C(O[C@@H](C(=O)O)[C@@H](OC(=O)c1ccccc1)C(=O)O)c1ccccc1,inactive

row,SMILES,outcome
1,CCC=O,inactive
2,OB(O)O,inactive
3,CCCCOCCOCCSC#N,inactive
4,Nc1cc([N+](=O)[O-])ccc1O,inactive
5,CCOC(=O)COc1cc(-n2ncc(C(F)(F)F)c(C)c2=O)c(F)cc1Cl,inactive
6,Cc1ccc(S(=O)(=O)Oc2ccc(N=Nc3ccc(-c4ccc(N=Nc5c(O)ccc6cc(S(=O)(=O)O)cc(S(=O)(=O)O)c56)c(C)c4)cc3C)cc2)cc1,inactive
7,CS(=O)(=O)c1ccc(Cl)cc1,inactive
8,CCCCN(CCCC)CCCCCCN(CCCC)CCCC,inactive
9,O=C(/C=C/c1ccc(O)c(O)c1)OC1C[C@](O)(C(=O)O)C[C@@H](O)[C@H]1O (some centres undefined),inactive
10,NC(=O)CCCCC(N)=O,inactive
11,C=C(C)C(=O)OCC[N+](C)(C)C,inactive
12,Cc1ccc(Cl)cc1N,inactive
13,CCCCCCCC(=O)OC,inactive
14,C1CCCNCC1,inactive
15,CCCCCCCCO,inactive
16,c1ccc(Nc2ccccc2)cc1,inactive
17,O=C1OC(=O)c2cc([N+](=O)[O-])ccc21,inactive
18,CCCCC(CC)CN (centres undefined),inactive
19,Nc1nc(N)nc(-c2ccccc2)n1,inactive
